The text below walks through data of PubChem BioAssay AID463173 (ICCB-Longwood Screening Facility, Harvard Medical School, 2010).

Among all 52,000 compounds or so, about 4,300 (8.3%) were called active. For the sample, actives were picked, then their nearest neighbours and some compounds at random. A number with no mark means an inactive call. Cut-off read from the data, not from the text of the source: active = survival mostly below about 52% (no sharp cut-off); inactive = mostly above about 56%.

The subject of this assay is DeltatarO mutant. The experiment in a line: growth inhibition of S. aureus wild type versus tarO mutant, primary screen, teichoic acid synthesis inhibitors, RN4220, OD600 (AID 463173). Particulars: OD600, 18 h, active compounds read low, screened at 18.75 µg/mL (by protocol).
In the case of `CC(C)n1c(C(=O)OC(C(=O)NCc2ccco2)c2cccnc2)cc2sccc21` (stereo unspecified), the survival is 88%.

With `Cc1ccc(-c2nc3sc(CCNC(=O)c4ccc(F)c(F)c4)c(C)n3n2)cc1`, the survival is 76%.

In the case of `COc1ccc(N2CCN(C(=O)CCc3c(C)nc4cc(-c5ccc(OC)cc5OC)nn4c3C)CC2)cc1`, the survival was 104%.

As to `N#Cc1nc(COc2cccc(Cl)c2)oc1NCCc1ccccc1`, the survival was 39% (active).

On to `CCOC(=O)c1ccc(NC(=O)c2ccc(-c3cccc(Cl)c3C)o2)cc1`, for which the survival is 37% (active).

For `CCC(=O)C1=C(c2cccc([N+](=O)[O-])c2)N(C(=O)CC)n2c(nnc2C2CCCCC2)S1`, the survival is 91%.

As to `O=S1(=O)c2ccccc2N(Cc2ccccc2F)c2ccccc21`, the survival is 92%.

In the case of `CSc1cccc(NC(=O)Cn2nc(C)c3sc4ccccc4c3c2=O)c1`, the survival was 83%.

Take `Cc1ccc(SCC(=O)Nc2ccc3oc(-c4ccccc4C)nc3c2)cc1`: the survival is 50%.

For the molecule `COc1ccc(NC(=O)C2CCCN(C(=O)c3cnn(-c4ccc(F)cc4)c3-n3cccc3)C2)cc1` (stereo unspecified), the survival is 47% (active).

With `Cc1ccc(NC(=O)CN(Cc2ccccc2)S(=O)(=O)c2ccc3nc(C)sc3c2)c(C)c1`, the survival is 83%.

Consider `COc1ccc(-c2ccc(NS(=O)(=O)c3ccc(F)c(C(F)(F)F)c3)cc2)nn1`, for which the survival is 117%.

For the molecule `COc1ccc(OC)c(CCNC(=O)c2csc3c2CCCCC3)c1`, the survival was 44% (active).

`CCn1c(=O)c2sccc2n2c(CCC(=O)Nc3ccc(OC)c(Cl)c3)nnc12`: the survival is 89%.

`CCOC(=O)c1cccc(NC(=O)C2CCN(S(=O)(=O)c3cn(C)cn3)CC2)c1`: the survival was 102%.

Turning to `Cc1cccc(C(=O)Nc2ccc(OCc3cc(=O)n4ccsc4n3)cc2)c1`, the survival was 101%.

In the case of `Cc1cc(C)c2nc(NCCNC(=O)C3CCCCC3)c(C#N)cc2c1`, the survival was 93%.

`CC1=C(C(=O)OCC2CCCCC2)C(c2cccc(F)c2F)CC(=O)N1` (stereo unspecified): the survival was 95%.

In the case of `CCOc1ccc(C(=O)c2cnc3ccc(Cl)cc3c2S(=O)(=O)c2ccc(C)cc2)cc1`, the survival is 80%.

In the case of `COc1ccc(Cn2ccnc2SCC(=O)NCc2ccco2)cc1`, the survival was 75%.

Take `CCOc1ccc(NCc2cccn2-c2nnc(N3CCC(C(=O)NCc4cccc(OC)c4)CC3)s2)cc1`: the survival was 80%.

Consider `CCOc1ccc(C(=O)Cn2c(=O)n3nc(CCn4nc(C)cc4C)nc3c3cc(OC)c(OC)cc32)cc1`, for which the survival was 98%.

Take `Nc1nonc1-c1nc2ccccc2n1CC(=O)Nc1ccc(F)cc1`: the survival was 169%.

With `COc1cc(C(=O)Nc2ccc3oc(-c4ccccc4)nc3c2)cc(OC)c1OC`, the survival is 51%.

For the molecule `COc1ccc(NC(=O)CCS(=O)(=O)c2ccc3nc(C)sc3c2)cc1Cl`, the survival was 44%.

Consider `Cc1cc(C)c(NC(=O)CN2C(=O)CCSc3ccc(S(=O)(=O)N4CCCC4)cc32)c(C)c1`, for which the survival is 84%.

On to `CC(=O)Nc1ccc(Nc2nc3ccc(Cl)cc3n3cnnc23)cc1`, for which the survival was 99%.

As for `CCC(=O)N1c2ccc(S(=O)(=O)CCC(=O)NCc3cccc(OC)c3)cc2CC1C` (stereo unspecified), the survival is 102%.

With `CCc1ccc(-n2nc(C)c3c(C)cc(=O)n(CC(=O)Nc4ccc(OC)c(OC)c4)c32)cc1`, the survival is 84%.

Regarding `CCN(CC)CCCNC(=O)c1ccc2c(=O)n(CCc3ccccc3)c(=O)[nH]c2c1`, the survival is 82%.

As to `COC(=O)c1c(C)sc(-c2c(-c3ccc4c(c3)OCCO4)[nH]c3c2c(=O)n(C)c(=O)n3C)c1O`, the survival is 43% (active).

With `CCOC(=O)c1ccc(NC(=O)CCCc2nc(-c3ccccc3Cl)no2)cc1`, the survival was 36% (active).

In the case of `O=C(Nc1ccccc1C(=O)OCc1cc(=O)n2c3c(sc2n1)CCCC3)c1cccc(Cl)c1`, the survival is 69%.

With `CCOc1cc(CNC(=O)c2cc(-c3ccc(Cl)s3)nc3ccccc23)ccc1OC`, the survival was 84%.

As for `CCOc1ccc(NC(=O)c2c(C)oc3nc(C)nc(N4CCOCC4)c23)cc1`, the survival was 93%.

Turning to `CCOC(=O)c1c(C)n(C(=O)c2ccco2)c(=O)n1C(=O)c1ccco1`, the survival was 73%.

In the case of `COc1ccccc1CNC(=O)CCCn1c(=O)c2ccccc2n(Cc2ccc(C)cc2)c1=O`, the survival is 132%.

As for `Cc1ccc(CNc2nc(-c3ccco3)nn2S(C)(=O)=O)cc1`, the survival is 113%.

On to `COc1ccc(-c2nc3n(n2)C(c2cccc(C)c2)C(C(N)=O)=C(C)N3)cc1OC` (stereo unspecified), for which the survival was 93%.

In the case of `Cc1ccc(C)c(NC(=O)C(Cc2ccccc2)n2cccc2)c1` (stereo unspecified), the survival is 107%.

Regarding `O=S(=O)(Nc1nc2n(n1)C(c1ccc(F)cc1)C=C(c1ccccc1)N2)c1ccccc1` (stereo unspecified), the survival was 73%.

Take `Cc1ccc(CSC2=Nc3ccccc3C3=NC(CCC(=O)NCc4cccs4)C(=O)N23)c(C)c1` (stereo unspecified): the survival is 76%.

Turning to `CSc1ccc(CCNC(=O)CCn2c(=O)c3cccn3c3cccnc32)cc1`, the survival was 90%.

As to `Cc1ccc2oc(C(=O)Nc3c(C(=O)Nc4cccc(Cl)c4)oc4ccccc34)cc(=O)c2c1`, the survival was 67%.

Regarding `Cc1ccc(N2CC(NC(=O)Cc3cccs3)CC2=O)cc1` (stereo unspecified), the survival was 8% (active).

As to `Cc1cccc(NC(=O)CCNS(=O)(=O)c2ccc3c(c2)CCCC(=O)N3)c1C`, the survival is 96%.

For the molecule `CC(C)CCn1c(=O)c2cccnc2n(CC(=O)Nc2ccccc2)c1=O`, the survival is 72%.

As to `CCc1ccc2oc(-c3cccc(NC(=O)c4cc5ccccc5o4)c3)nc2c1`, the survival is 14% (active).

Regarding `Cn1c(=O)c2c(nc(SCC(=O)Nc3ccc(F)cc3F)n2Cc2ccccc2)n(C)c1=O`, the survival was 135%.

Consider `CCc1ccc(NC(=O)C2CCC(CNS(=O)(=O)c3cccs3)CC2)cc1` (stereo unspecified), for which the survival is 94%.

For the molecule `COc1ccc(-c2nc3c4cnn(-c5ccccc5F)c4ncn3n2)cc1`, the survival was 59%.

Consider `CN1CCN(CC(=O)NCCc2ccc(F)cc2)CC1`, for which the survival is 83%.

As to `CCCCN1CC(c2nc3ccccc3n2CCCCOc2c(C)cccc2C)CC1=O` (stereo unspecified), the survival was 46% (active).

For the molecule `CC(C)(Cc1ccc(O)cc1)NC(=O)c1ccccc1`, the survival was 86%.

For the molecule `O=C(CSc1ncn[nH]1)N1CCOCC1`, the survival was 73%.

As to `CCCCOc1ccccc1C(=O)N(Cc1cccc(F)c1)C1CCS(=O)(=O)C1` (stereo unspecified), the survival was 75%.

Consider `COc1ccc2[nH]c(=O)c(CN(Cc3cccs3)S(=O)(=O)c3cccc4nsnc34)cc2c1`, for which the survival was 113%.

For `COc1ccc(-c2cn3c(n2)sc2cc(C(=O)NCCCN4CCCCCC4)ccc23)cc1`, the survival is 64%.

For the molecule `COc1ccccc1NC(=O)C1=C(C)NC2=C(C(=O)CCC2)C1c1cc2c(cc1Br)OCO2` (stereo unspecified), the survival was 44% (active).

Turning to `CCCN1C(=O)C2(c3ccccc31)c1c(oc3ccc(F)cc3c1=O)C(=O)N2CCCOC(C)C` (stereo unspecified), the survival was 93%.

`Cc1ccc(CCNC(=O)c2nn(C)c3c2CSc2ccccc2-3)cc1`: the survival is 82%.
